KB-3-1 cytotox – kills parental KB-3-1 adenocarcinoma cells. KB-3-1 viability, CellTiter-Glo ATP luminescence, 72 h. Potency, µM (doses to about 46.1 µM), actives largely listed as cytotoxic. 400,000 compounds, 1.4% hits; further: nearly all actives have a fitted effect of over 60% in size
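Viability of parental KB-3-1 cells, measured by CellTiter-Glo luminescence, followed a 72 h incubation at 37 °C with pinned compounds in phenol-red-free DMEM containing 10% FBS.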
HT1080-NT tox – kills 2HG-producing HT-1080-NT fibrosarcoma cells; HT-1080-NT fibrosarcoma viability, CellTiter-Glo ATP luminescence, 48 h; Potency, µM (top dose mostly 46.1 µM), for the others: top-dose activity, negative = less viability, actives largely listed as cytotoxic; 360,000 compounds, 1.6% hits;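 further: NT is the 2HG producing partner of a matched IDH1 knockdown line; 0% = DMSO-treated cells and -100% = media-only wells without cells; nearly all actives have a fitted effect of over 55% in size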
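Viability of the 2HG-overproducing fibrosarcoma line after 48 hours of compound exposure at 37 degrees C was determined by luminescence with CellTiter-Glo, and concentration-effect curves were then fitted and categorized.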
TDP1 cell CPT – DT40-hTDP1 cell growth loss with CPT; chicken DT40 Tdp1-/-;hTDP1 cells + 20 nM CPT, ATP luminescence, 48 h; Potency, µM (top dose mostly 46.2 µM), for inactives: at the top dose activity change, negative = growth inhibition, most hits filed as inhibitors; 420,000 compounds, 12% hits; further: nearly all actives have a fitted effect of over 55% in size
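Cell growth measured by CellTiter-Glo luminescence after a minimum 48 h, 37 C compound exposure with 20 nM CPT in Tdp1-knockout DT40 cells stably expressing hTDP1, seeded 400/well; qHTS titration format.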
TDP1 cell noCPT – qHTS for Inhibitors of human tyrosyl-DNA phosphodiesterase 1 (TDP1): qHTS in cells in absence of CPT. DT40 Tdp1-/- hTDP1 cells, no CPT, ATP luminescence, 48 h. AID 686978, 2013. Potency, µM (doses to about 46.2 µM), inactives show at the top dose activity change, negative = growth inhibition, most hits filed as inhibitors. 420,000 compounds, 15% hits; further: nearly all actives have a fitted effect of over 55% in size
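Cells were dispensed at 400 per well, compounds added by pin tool, plates incubated ≥48 hr at 37 °C, then CellTiter-Glo added for 30 min at room temperature before luminescence reading. Line: DT40 Tdp1-/- complemented with hTDP1; camptothecin omitted.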
KB-V1 MDR tox – kills drug-selected multidrug resistant KB-V1 cells | KB-V1 MDR cells viability, CellTiter-Glo, 72 h | Potency, µM (series often up to 46.1 µM), usual class: cytotoxic | 400,000 compounds, 3.4% hits | AID 1347076; further: nearly all actives have a fitted effect of over 60% in size
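Drug-selected KB-V1 cells, grown in DMEM lacking phenol red with 10% FBS, receive compound titrations; after three days at 37 degrees C, surviving cell ATP is quantified by CellTiter-Glo luminescence and responses normalized and curve-fitted.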
HT1080 IDH1KD tx – toxicity to HT-1080 IDH1 knockdown cells (counter line); 360,000 compounds, 2% hits; Potency, µM (top dose mostly 46.1 µM), without a hit: top-dose activity, negative = toxicity, actives largely listed as cytotoxic; HT-1080 IDH1 knockdown viability, ATP luminescence, 48 h;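 further: 0% = DMSO wells and -100% = cell-free medium wells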
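IDH1KD HT-1080 cells, 750/well, RPMI + 5% FBS; compound pinned after 2 h settling; 48 h, 37 °C; CellTiter-Glo luminescence; % activity normalised to DMSO and no-cell wells; curves fitted, classed by r2 and efficacy.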
Active calls of the source: *; i = inactive; ? = inconclusive; . = not tested or not shown; [ ] = remark or other dose. A selection: hits, their analogues and other compounds. The true share with any hit is near 19%. The call rests on the fitted dose curve; in most records, active means well fitted curve in the direction sought with a large enough effect; inconclusive means small, poorly fitted or top-dose-only effect, or another doubt; inactive means no such curve, though single readings can be large; an effect the other way counts as inactive or inconclusive. Unless noted, on the % scale 0 is the no-effect control and ±100 the full control effect; potency means the concentration at half of the fitted maximal effect.

SMILES	KB-3-1 cytotox	HT1080-NT tox	TDP1 cell CPT	TDP1 cell noCPT	KB-V1 MDR tox	HT1080 IDH1KD tx
CCSc1ncc(Cl)c(C(=O)Nc2sc3c(c2C(=O)NCCOC)CCCC3)n1	i	.	-9.2%	?	i	.
CN1C[C@@H]2C(c3ccc(Cl)nc3)C3(c4ccccc4)CC2(C3)[C@H]1c1ccccc1 (some centres undefined)	i	-5.4%	20.6µM*	16.4µM*	i	-15.3%
CCCC(=O)c1cc(F)c(N2CCN(S(=O)(=O)c3ccccc3)CC2)cc1C	i	-20.8%	16.4µM*	11.2µM*	?	-2.9%
COc1ccc(C(=O)N2CCCC(c3nc(-c4ccc(OC)c(OC)c4)no3)C2)c(OC)c1 (centres undefined)	i	-4.4%	?	?	4.11µM*	-7.8%
Cc1ccccc1C1CCCN(C(=O)c2cc(COc3c(F)cccc3F)on2)C1 (centres undefined)	i	0.5%	23.1µM*	20.6µM*	i	-8.0%
CCN(CC)C(=O)CSc1nnc(SC(C)C(=O)NC2CC2)s1 (centres undefined)	i	-3.4%	-26.4%	-2.0%	25.9µM*	17.2%
CCCCNC(=O)C1c2ccccc2OCC(=O)N1CC(F)(F)F (centres undefined)	i	-5.6%	-10.0%	-18.1%	i	4.4%
COc1cc(Oc2nc(C(F)(F)F)nc3ccccc23)ccc1C=O	i	5.1%	?	?	i	0.0%
Cc1nn(-c2ccccc2)c(-c2ccccc2[N+](=O)[O-])c1C(=O)O	i	7.6%	-0.8%	-3.3%	i	12.8%
CCNC(=O)C[C@@H]1C=C[C@@H](NS(=O)(=O)c2ccc(F)cc2)[C@@H](CO)O1	i	17.1%	12.2%	12.5%	i	16.8%
CC(C)(C)n1nnnc1C(CCc1ccccc1)N1CCN(C/C=C/c2ccccc2)CC1 (centres undefined)	?	?	?	14.6µM*	?	?
CCc1cccc2c(C(=O)C(NC(C)CC)c3ccccc3)c[nH]c12 (centres undefined)	i	20.6µM*	?	23.1µM*	i	?
COc1cccc(/C=N/NC(=O)CN2CC(c3ccccc3)CC2=O)c1O (centres undefined)	?	?	?	18.4µM*	?	?
C=CCn1c(SCC(=O)N(CCOC)c2c(N)n(CC(C)C)c(=O)[nH]c2=O)nc2ccccc21	i	-1.1%	5.5%	-2.6%	i	9.3%
O=C1CCCc2ccccc2N1Cc1cccc(F)c1	i	-1.1%	14.6µM*	11.6µM*	i	-12.8%
COc1ccccc1CNCC(=O)Nc1ccc(N(C)C)cc1	i	3.0%	?	?	i	5.9%
CCCCN(C=O)c1c(CC)nc2ccc(C(=O)NCCN(C)C)cn12	i	11.5%	-15.9%	-4.7%	i	12.1%
Cc1ccc(C)c(N=C2CCCN2Cc2ccccc2)c1C#N	i	-3.3%	?	16.4µM*	?	-0.8%
Brc1cccc[n+]1Cc1ccccc1C[n+]1ccccc1Br	i	.	?	-24.7%	i	.
CCC(=O)NC(NC(=S)Nc1ccccc1Br)C(Cl)(Cl)Cl (centres undefined)	i	10.9%	5.4%	-28.5%	i	4.8%
O=C1CC(N(O)c2ccccc2)C(=O)N1c1ccc(Cl)c(Cl)c1 (centres undefined)	i	-2.1%	?	?	i	-0.1%
COc1cc2cncc(Cc3ccc(Cl)cc3)c2cc1OC	i	-11.6%	14.6µM*	18.4µM*	i	-23.3%
COc1cccc(/C=N/NC(=O)CNC(=O)c2ccncc2)c1O	i	14.3%	?	?	i	?
COc1ccc(S(=O)(=O)N2CCN(c3nc(-c4cccs4)nc4ccccc34)CC2)cc1	i	0.9%	?	?	?	1.0%
O=C(NC1CCCCC1)C1CCCN(c2nnnn2-c2ccccc2)C1 (centres undefined)	i	21.1%	-12.7%	-12.5%	16.4µM*	-7.4%
SMILES	KB-3-1 cytotox	HT1080-NT tox	TDP1 cell CPT	TDP1 cell noCPT	KB-V1 MDR tox	HT1080 IDH1KD tx
O=[N+]([O-])c1cc(-c2csc(NCCc3nc4cc(Cl)c(Cl)cc4n3CCCO)n2)ccc1Cl	i	1.3%	16.4µM*	?	i	-1.3%
Cc1ccc(OCc2nc(-c3ccc(C(=O)N4CCN(c5ccc(Cl)cc5)CC4)cc3)oc2C)cc1	i	.	?	?	i	.
CC(C)OCCCNc1ccc(N2C(=O)CCCC2=O)cc1[N+](=O)[O-]	i	5.7%	-1.9%	5.2%	i	4.9%
COc1ccccc1CN(Cc1ccco1)S(=O)(=O)c1ccc(-n2cnnn2)c(OC)c1	i	-6.0%	?	?	i	6.2%[9.24 µM]
Clc1cccc(Cc2c(-c3ccco3)nc3ccc(Br)cn23)c1	i	?	?	23.1µM*	i	16.4µM*
CC(=O)c1ccc(-c2ccc(C(=O)NC3CC(C)(C)NC(C)(C)C3)o2)cc1	i	2.4%	23.4%	?	i	1.4%
c1ccc(Cc2nc3ccccc3s2)cc1	i	0.9%	-10.2%	-17.4%	i	2.8%
CCCC(=O)Nc1ccc(C(=O)NNC(=S)NC(=O)c2ccc(Br)o2)cc1	i	-11.6%	?	?	?	?
COC(=O)CC1=NN(c2ccccc2)C(=O)/C1=C\c1ccc(OC)cc1	i	15.1%	20.6µM*	?	i	19.6%
O=C(Cc1cccs1)N(Cc1ccco1)C1(C(=O)NC2CCCCC2)CCCCC1	i	5.3%	14.6µM*	18.4µM*	?	12.6%
COC(=O)Nc1ccc(S(=O)(=O)N2CCCc3cccc(O)c32)cc1	?	?	13µM*	10.3µM*	?	?
COc1ccc(CC(=O)Nc2ccc(S(=O)(=O)N3CCC(C)CC3)cc2)c(OC)c1	i	-14.0%	?	8.2µM*	i	-2.9%
O=c1cc(-c2ccc(F)cc2)nc(SCc2nc(-c3cccc(C(F)(F)F)c3)no2)[nH]1	i	.	-14.9%	-11.2%	i	.
CC(C)C[C@H](NC(=O)OC(C)(C)C)c1nnc(SCc2ccccc2)o1	i	-7.7%	?	23.1µM*	?	-22.0%
COc1ccc(-c2csc(NC(CO)c3nc4ccccc4n3CCOCCO)n2)cc1 (centres undefined)	i	0.0%	?	?	i	11.2%

Source: PubChem BioAssay
